Reference: PubChem BioAssay (NCATS)
Results filed as inconclusive are left out. The source made the active and inactive calls. Unless noted, the rule behind the calls is not given here.

Test: qHTS assay for cell viability of HEK293 cells (AID 743288; active = well fitted cell-killing curve with a large enough effect; note: potency is the fitted concentration of half-maximal effect; nearly all actives have a fitted effect of over 50% in size)
Details: ATP luminescence (CellTiter-Glo), 18 h; max response: stronger effect = lower value
In short: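 Total intracellular ATP, measured with a luciferase-coupled reagent, indicates the number of viable HEK293 cells. Exposure to test chemicals lasts 18 h at 37 C in 1,536-well format at 2,000 cells/well.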

Structure (SMILES) | Potency
CCC[CH2][Sn]([CH2]CCC)([CH2]CCC)[O]C(=O)c1ccccc1 | 7.08 µM (active)
CC[C@H](C)[C@H]1O[C@]2(C=C[C@@H]1C)C[C@@H]1C[C@@H](C/C=C(\C)[C@@H](O[C@H]3C[C@H](OC)[C@@H](O[C@H]4C[C@H](OC)[C@@H](NC)[C@H](C)O4)[C@H](C)O3)[C@@H](C)/C=C/C=C3\CO[C@@H]4[C@H](O)C(C)=C[C@@H](C(=O)O1)[C@]34O)O2 | 50.1 µM (active)
[Cl][Sn]([c]1ccccc1)([c]1ccccc1)[c]1ccccc1 | 2.82 µM (active)

Test: qHTS profiling for inhibitors of Plasmodium falciparum (3D7) proliferation (AID 743322);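 note: infected erythrocytes exposed to compound for 72 h before lysis; 100% = DMSO vehicle wells and 0% = 0.29 µM artemisinin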
Details: P. falciparum 3D7 proliferation; at 28.7 µM (top of the series) unless noted
In short: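 Erythrocytes infected with P. falciparum (0.3% parasitemia, 2.5% hematocrit) incubated with compounds 72 h at 37 C, 5% CO2. Lysis with saponin/Triton buffer containing SYBR Green I, overnight at room temperature in the dark; DNA fluorescence (485/535 nm) normalised to 0.29 uM artemisinin and DMSO.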

Structure (SMILES) | remaining parasite growth % (stronger effect = lower value) [%]
CCCCN(CCCC)CCC(OC(=O)O[C@@H]1CCC[C@]2(C1)OOC1(O2)C2CC3CC(C2)CC1C3)c1cc2c(Cl)cc(Cl)cc2c2cc(C(F)(F)F)ccc12 (stereo not given in full) | -0.394
CSc1cccc(NC(=O)CC[C@H]2O[C@@H]3O[C@]4(C)CC[C@H]5[C@H](C)CC[C@@H]([C@@H]2C)[C@@]35OO4)c1 | -0.517
CCCCN(CCCC)CCC(OC(=O)O[C@H]1CCC[C@]2(C1)OOC1(O2)C2CC3CC(C2)CC1C3)c1cc2c(Cl)cc(Cl)cc2c2cc(C(F)(F)F)ccc12 (stereo not given in full) | -0.262
O=C1C(=O)c2ccccc2C(O)=C1C1CCC2(CC1)OOC1(O2)C2CC3CC(C2)CC1C3 (stereo not given) | 0.339
C[C@H]1[C@@H](CCC(=O)Nc2ccc(F)cc2)O[C@@H]2O[C@]3(C)CC[C@@H]4[C@H](C)CC[C@@H]1[C@@]24OO3 | -0.086
C[C@@H]1[C@@H](CC(C[C@H]2O[C@@H]3O[C@]4(C)CC[C@@H]5[C@H](C)CC[C@@H]([C@H]2C)[C@@]35OO4)C(=O)NCc2ccc(F)cc2)O[C@@H]2O[C@]3(C)CC[C@H]4[C@H](C)CC[C@@H]1[C@@]24OO3 (stereo not given in full) | -0.677

Test: qHTS profiling for inhibitors of Plasmodium falciparum (DD2) proliferation (AID 743323)
Details: lower = more inhibition; at 28.7 µM (top of the series) unless noted
Source text: Plasmodium falciparum is a virulent malarial parasite that kills 1-2 million people worldwide each year. Transmitted by mosquitoes, the sporozoite form of the parasite enters the blood stream to infect hepatocytes, where they become merozoites that infect red blood cells (erythrocytes). Within erythrocytes, merozoites begin a […] cycle of growth and division, after which the parasite is released to infect new red blood cells. Gametocytes, which form within erythrocytes as well, circulate in the bloodstream and are ingested by the mosquito, thereby completing the life cycle. To profile malarial isolates for differential chemical responses and to identify inhibitors of malarial growth, an assay that measures P. falciparum growth and replication within erythrocytes was employed. This assay uses a DNA binding fluorescent dye (SYBR Green) to detect parasite DNA following cell lysis. Because mature erythrocytes lack DNA, only Plasmodium-derived DNA is detected.
The SYBR Green viability assay was adapted from a method described previously (Plouffe et al., 2008). For screening 3 ul culture medium was dispensed into 1536 well black clear bottom plates (Aurora Biotechnologies) using a Multidrop Combi (Thermo Fisher Scientific Inc.), 23 nL compounds in DMSO were added by a pin tool (Kalypsys), and 5 ul of erythrocytes infected with P. falciparum (0.3% parasitemia, 2.5% hematocrit final concentration) were added. The plates were incubated at 37 C in a humidified incubator in 5% CO2 for 72 h, and 2 ul lysis buffer (20 mM Tris HCl, 10 mM EDTA, 0.16% saponin, […]% triton X, 10X SYBR Green I supplied as 10,000X […] by Invitrogen) was added to each well. The plates were mixed for 25 sec with gentle shaking and incubated overnight at room temperature in the dark. The following morning, fluorescence intensity at 485(14) nm excitation and 535(25) nm emission wavelengths was measured on an EnVision (Perkin Elmer) plate reader. Plate reads were normalized relative to the control inhibitor (0.29 uM artemisinin) and vehicle (DMSO) wells present on each plate and then corrected by an algorithm using vehicle-only control plates at the beginning and end of the compound plate stack.

Structure (SMILES) | activity, percent of control [%]
CCCCN(CCCC)CCC(OC(=O)O[C@@H]1CCC[C@]2(C1)OOC1(O2)C2CC3CC(C2)CC1C3)c1cc2c(Cl)cc(Cl)cc2c2cc(C(F)(F)F)ccc12 (stereo not given in full) | 0.0994
CSc1cccc(NC(=O)CC[C@H]2O[C@@H]3O[C@]4(C)CC[C@H]5[C@H](C)CC[C@@H]([C@@H]2C)[C@@]35OO4)c1 | 0.0476
CCCCN(CCCC)CCC(OC(=O)O[C@H]1CCC[C@]2(C1)OOC1(O2)C2CC3CC(C2)CC1C3)c1cc2c(Cl)cc(Cl)cc2c2cc(C(F)(F)F)ccc12 (stereo not given in full) | 0.194
O=C1C(=O)c2ccccc2C(O)=C1C1CCC2(CC1)OOC1(O2)C2CC3CC(C2)CC1C3 (stereo not given) | -0.0523
C[C@H]1[C@@H](CCC(=O)Nc2ccc(F)cc2)O[C@@H]2O[C@]3(C)CC[C@@H]4[C@H](C)CC[C@@H]1[C@@]24OO3 | 0.199
C[C@@H]1[C@@H](CC(C[C@H]2O[C@@H]3O[C@]4(C)CC[C@@H]5[C@H](C)CC[C@@H]([C@H]2C)[C@@]35OO4)C(=O)NCc2ccc(F)cc2)O[C@@H]2O[C@]3(C)CC[C@H]4[C@H](C)CC[C@@H]1[C@@]24OO3 (stereo not given in full) | 0.0214
